Data on 21 compounds can be found in PubChem BioAssay AID2308 (National Center for Advancing Translational Sciences (NCATS), 2010).

Results filed as inconclusive are left out. Active and inactive are the calls of the source. The call rests on the fitted dose curve; in most records, active means well fitted curve in the direction sought with a large enough effect in the signal ratio (not every such curve was filed as active); inconclusive means small, poorly fitted or top-dose-only effect, or a change in a side signal; inactive means no such curve, though single readings can be large or run the other way; the % refers to the signal ratio.

Sequence of Inositol monophosphatase 1 (Rattus norvegicus) (P97697 whole entry, looked up): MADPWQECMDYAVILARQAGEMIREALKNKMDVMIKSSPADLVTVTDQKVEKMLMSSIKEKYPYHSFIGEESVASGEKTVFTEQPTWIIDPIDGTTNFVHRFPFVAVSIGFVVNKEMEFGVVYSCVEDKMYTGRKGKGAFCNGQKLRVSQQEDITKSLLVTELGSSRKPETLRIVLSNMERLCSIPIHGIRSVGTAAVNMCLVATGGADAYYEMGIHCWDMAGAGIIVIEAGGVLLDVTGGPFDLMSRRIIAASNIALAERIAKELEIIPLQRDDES

For this test, the target named is Inositol monophosphatase 1 (Rattus norvegicus) (UniProt P97697). As to the kind of experiment: Confirmation Assay for Identifying the Cell-Membrane Permeable IMPase Inhibitors. Particulars: CHO-M1 cells, carbachol-stimulated IP1 accumulation, HTRF ratio; series mostly up to 41.5 µM; activity change, negative = inhibition: at the top concentration. The text has this:
NIH Chemical Genomics Center [NCGC] NIH Molecular Libraries Probe Production centers Network [MLPCN] MLPCN Grant: X01 MH082413-01 Assay Submitter (PI): Wei Zheng NCGC Assay Overview: Lithium has been widely used for the treatment of bipolar disorder. But lithium has a narrow therapeutic index and it can cause side effects such as thirst, weight gain, tremor, polyuria and memory problems. Although the mechanism for lithium action in treatment of bipolar disorder is still not fully understood, inhibition of inositol monophosphatase (IMPase) and the subsequent depletion of the inositol pool in living cells have been implicated as the primary therapeutic benefit of lithium therapy. Therefore, a selective IMPase inhibitor with reduced side effects might be a good drug candidate to replace lithium for the treatment of bipolar disorder. Several IMPase inhibitors have been discovered previously. However, they are not suitable for therapeutic use because of their poor cell membrane penetrability or oral bioavailability; the development of new cell-permeable IMPase inhibitors is needed. IMPase catalyzes the hydrolysis of inositol-1-phosphate (IP1) to release free inositol. Binding of an agonist to a Gq coupled GPCR results in the activation of PLC, which hydrolyzes the PIP2 to form inositol-1,4,5-trisphosphate (IP3) and diacyl glycerol (DAG). While DAG activates protein kinase C (PKC), IP3 triggers the elevation of intracellular free Ca2+. The IP3 is very rapidly inactivated by hydrolysis to IP2, IP1 and then inositol by a series of enzymes including IMPase. Free inositols are used for synthesis of PI and thus start another inositol cycle. To identify new cell-permeable IMPase inhibitors, we developed a cell-based IMPase assay in which the cytosolic IP1 is measured by a time-resolved fluorescence resonance energy transfer (TR-FRET) assay. In this assay, an IP1 specific antibody is used to detect the labeled IP1 tracer. When the cell lysate contains the elevated IP1 due to the inhibition of IMPase, the TR-FRET between the labeled antibody and IP1 tracer is disrupted resulting in a reduction in the total signal. Since the TR-FRET is used, this cell-based assay is a homogenous assay without cell wash and medium change that is suitable for assay miniaturization and HTS.
NCGC IMPase Assay Protocol Summary A Chinese hamster ovary (CHO) cell line stably expressing the M1 receptor (CHO-M1) was obtained from ATCC and maintained in F-12 Kaighn's media (Invitrogen, Carlsbad, CA, 21127) supplemented with 10 % FBS, 100 units/ml penicillin, 100 ug/ml streptomycin and 250 ug/ml geneticin at 37C, 5% CO2 in a humidified atmosphere. Before the assay, aliquots of cells were frozen and stored at -135C. The assay was performed in 1536-well format. Data are reported for both the ratio of the two emission wavelengths, and also for the component 'donor' channel, Em2=620. Data were normalized to the controls for basal activity (DMSO only) and 100% inhibition (18.4 mM LiCl). AC50 values were determined from concentration-response data modeled with the standard Hill equation. IMPase 1536-well assay protocol: (1) Plate 4 ul/well (2000 cells) of cell suspension from frozen CHO-M1 Cells in white, tissue culture treated 1536-well plates that are cultured at 37C, 5 % CO2 for 16 to 30 hours. (2) Add 23 nl/well of compound in DMSO solution. The final titration for each compound was between 0.6 nM and 46 uM. […]
Background: TR-FRET usually uses a lanthanide donor and a delayed reading to cut background.
Consider `C[N+](C)(CCCCCC[N+](C)(C)CCCN1C(=O)c2cccc3cccc(c23)C1=O)CCCN1C(=O)c2cccc3cccc(c23)C1=O`, for which the “activity change, negative = inhibition” value was -14.1% (inactive). Same read-out and setting: as for `COc1cccc(NC(=O)CN(C)C(C)C(=O)Nc2cc([N+](=O)[O-])ccc2Cl)c1` (stereo unspecified), the figure is 33.2% (inactive). As to `COc1ccc(C2c3c(ncn(CCN4CCOCC4)c3=N)Oc3ccc4ccccc4c32)cc1OC` (stereo unspecified), the “activity change, negative = inhibition” value is -8.46% (inactive). `Cc1ccc(-c2c(C(=O)Nc3ccccc3C)c(C)[nH]c(=S)c2C#N)o1`: the “activity change, negative = inhibition” value is -20.4% (inactive). For `COc1ccc(/C=C2\CCCC3C2=NN(C(=O)c2ccco2)C3c2ccc(OC)c(OC)c2)cc1OC` (stereo unspecified), the “activity change, negative = inhibition” value is -14.2% [at 198 µM] (inactive). Take `O=P(O)(OCc1ccccc1)OCc1ccccc1`: the “activity change, negative = inhibition” value was 17.9% (inactive). In the case of `COc1ccc(N2CSC3=C(C#N)C(c4cccs4)CC(=O)N3C2)cc1` (stereo unspecified), the “activity change, negative = inhibition” value was -29.2% (inactive).

On to `CCc1c(C)nc2c(OC)cccc2c1SCCC(=O)O`, for which the “activity change, negative = inhibition” value was -23.6% (inactive). The same measure, in the same setting: then `COc1ccc2oc(-c3ccccc3)c(C(N)=O)c2c1`, with 6.28% (inactive); and `O=C(NCCCn1ccnc1)c1cc(-c2ccncc2)nc2ccccc12`, with 3.25% (inactive). Turning to `CC1(C)Cc2c(ccc3ccccc23)C2=C(C(=O)N3CCCC3)C(=O)C(=O)N21`, the “activity change, negative = inhibition” value was 18.9% (inactive). Regarding `O=C(CCC(=O)c1cccs1)NCc1cccnc1`, the “activity change, negative = inhibition” value was 11.4% (inactive). `CC(=O)C1=C(O)C(=O)N(Cc2ccco2)C1c1ccccc1F` (stereo unspecified): the “activity change, negative = inhibition” value is -31.2% (inactive). Consider `[Li+]`, for which the Potency is 708 µM (active). For `O=C(NC1CCS(=O)(=O)C1)C1C2CC3CC(C2)CC1C3` (stereo unspecified), the “activity change, negative = inhibition” value is 13.9% (inactive). On to `N#Cc1c(-c2ccc(Br)cc2)nc2n(c1=O)CCCS2`, for which the “activity change, negative = inhibition” value is -12.4% (inactive). The same measure, in the same setting: as for `CNC(=O)c1ccc(NC(=O)/C=C/c2cccc(F)c2)cc1`, the figure is 2.85% (inactive). As for `CC(C)(C)c1ccc(-c2nnc3sc(-c4ccccn4)nn23)cc1`, the “activity change, negative = inhibition” value was -5.12% [at 198 µM] (inactive).

Take `N#CC1=C(N)Oc2n[nH]c(-c3ccccn3)c2C1c1c(F)cccc1Cl` (stereo unspecified): the “activity change, negative = inhibition” value is 22.4% (inactive).

For `CCOC(=O)c1cc2c(=O)n3ccccc3nc2n(Cc2ccco2)c1=NC(=O)c1cccnc1`, the “activity change, negative = inhibition” value was -14.5% (inactive). With `N#CCN1CCC(c2cc(-c3ccco3)n[nH]2)CC1`, the “activity change, negative = inhibition” value was 11.4% (inactive).
